# A selection: hits, their analogues and other compounds. The true share with any hit is near 19%.
# DT40 TDP1 no CPT – qHTS for Inhibitors of human tyrosyl-DNA phosphodiesterase 1 (TDP1): qHTS in cells in absence of CPT; DT40 Tdp1-/- hTDP1 cells, no CPT, ATP luminescence, 48 h; Potency, µM (top dose mostly 46.2 µM), without a hit: top-dose activity change, negative = growth inhibition, most hits filed as inhibitors; actives 15% (n = 420,000); AID 686978, 2013; further: nearly all actives have a fitted effect of over 55% in size
#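 Cells were dispensed at 400 per well, compounds added by pin tool, plates incubated ≥48 hr at 37 °C, then CellTiter-Glo added for 30 min at room temperature before luminescence reading. Line: DT40 Tdp1-/- complemented with hTDP1; camptothecin omitted.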
# RORgamma inh – blocks mouse ROR gamma transcriptional activity; Drosophila S2 Gal4-RORgamma UAS-luciferase reporter, 20 h; P51450; Potency, µM (series often up to 53.6 µM), for inactives: at the highest dose activity change, negative = inhibition, most hits filed as inhibitors; actives 5.4% (n = 310,000); further: nearly all actives have a fitted effect of over 60% in size
# Target sequence (P51450 whole entry, looked up, the tested form may be a part): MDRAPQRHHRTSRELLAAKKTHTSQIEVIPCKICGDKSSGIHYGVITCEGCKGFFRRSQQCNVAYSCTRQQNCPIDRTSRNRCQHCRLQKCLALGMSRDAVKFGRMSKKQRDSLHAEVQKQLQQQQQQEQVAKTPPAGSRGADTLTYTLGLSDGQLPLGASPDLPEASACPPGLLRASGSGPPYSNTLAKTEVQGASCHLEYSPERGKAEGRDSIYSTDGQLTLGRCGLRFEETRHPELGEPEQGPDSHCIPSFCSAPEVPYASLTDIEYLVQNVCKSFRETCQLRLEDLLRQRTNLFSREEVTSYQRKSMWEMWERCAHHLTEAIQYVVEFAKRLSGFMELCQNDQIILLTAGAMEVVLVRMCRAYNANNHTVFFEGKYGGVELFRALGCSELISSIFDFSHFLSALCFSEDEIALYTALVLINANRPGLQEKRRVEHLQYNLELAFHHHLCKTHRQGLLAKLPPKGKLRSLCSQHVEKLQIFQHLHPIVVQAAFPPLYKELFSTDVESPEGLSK
#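 Drosophila Schneider cells stably carrying a metallothionein-driven Gal4 DBD–ROR gamma fusion and a UAS-Photinus luciferase reporter were exposed to compound for 1 hr, then induced with copper sulfate (700 uM final) for 20 hr at ambient temperature before luminescence reading.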
# TDP1 cell CPT – DT40-hTDP1 cell growth loss with CPT; chicken DT40 Tdp1-/-;hTDP1 cells + 20 nM CPT, ATP luminescence, 48 h; Potency, µM (titrated, usually from 46.2 µM), for inactives: top-dose activity change, negative = growth inhibition, hits mostly inhibitors; actives 12% (n = 420,000); AID 686979; further: nearly all actives have a fitted effect of over 55% in size
#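 Chicken DT40 Tdp1-/- cells complemented with human TDP1, 400 cells/well, exposed to compounds plus 20 nM camptothecin for at least 48 h at 37 C; viability read as ATP content by CellTiter-Glo luminescence.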
# Gal4-VP16 FLuc – counter-screen for ROR gamma inhibitors: Gal4-VP16 reporter; Drosophila S2 Gal4-VP16 UAS-luciferase, luminescence, 20 h; Potency, µM (top dose mostly 53.6 µM), inactives show at the top dose activity, negative = inhibition, actives largely listed as inhibitors; actives 3.5% (n = 310,000); AID 2546;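 further: Gal4-VP16 expression switched on by copper sulfate through the metallothionein promoter; nearly all actives have a fitted effect of over 50% in size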
# TDP1 block – TDP1 (human) enzyme inhibition; Q9NUW8; recombinant TDP1, AlphaScreen DNA substrate cleavage; Potency, µM (doses to about 130 µM), inactives show top-dose activity change, negative = inhibition, actives largely listed as inhibitors; actives 0.28% (n = 350,000); AID 485290; further: nearly all actives have a fitted effect of over 40% in size
#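 Compounds were preincubated with Tdp1 (1 nM final) for 15 min at room temperature before substrate (15 nM final) started a 5 min reaction; beads (10 ug/ml final) were then added for 10 min before AlphaScreen detection.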
# * marks the source's active call; other numbers are inactive results; ? = inconclusive; nt = not tested or not shown; [ ] = remark or other dose. The call rests on the fitted dose curve; in most records, active means well fitted curve in the direction sought with a large enough effect; inconclusive means small, poorly fitted or top-dose-only effect, or another doubt; inactive means no such curve, though single readings can be large; an effect the other way counts as inactive or inconclusive. On the % scale 0 is the no-effect control and ±100 the full control effect; potency means the concentration at half of the fitted maximal effect.
SMILES,DT40 TDP1 no CPT,RORgamma inh,TDP1 cell CPT,Gal4-VP16 FLuc,TDP1 block
Cc1cccc(CN2CCc3c(OCC(=O)N4CCCc5ccccc54)cccc3C2=O)c1,5.8µM*,?,4.61µM*,-11.0%,3.2%
CCCCC(=O)Nc1nc(C)c(-c2csc(Nc3cc(Cl)ccc3OC)n2)s1,?,22.6%,?,-15.7%,0.0%
CCc1ccc(-n2c(=O)c3ccccc3n(CC(=O)C(C)(C)C)c2=O)cc1,18.4µM*,10.6%,?,-7.7%,-1.8%
O=C(N/N=C/c1cc(Br)cc(Br)c1O)c1cccc(N2CCCC2=O)c1,1.46µM*,3.55µM*,5.17µM*,10µM*,12.1%
CC(Oc1ccc(Cl)cc1Cl)C(=O)NC(Cc1ccccc1)C(=O)O (configuration not stated),5.5%,nt,23.2%,nt,nt
Oc1c(Cl)cc(Cl)c(Cl)c1Cl,nt,114.7%,nt,-19.5%,9.9%
COc1cccc(-c2nnc(SCC(=O)N(C)c3ccccc3)o2)c1,10.3µM*,nt,?,nt,0.5%
CCc1nnc2c(N3CCN(c4cc(Cl)ccc4C)CC3)nc3ccccc3n12,-13.4%,nt,-4.6%,nt,0.0%
O=C(CC1C(=O)NCCN1Cc1ccc(-c2ccccc2)cc1)NCCOc1cccnc1 (configuration not stated),16.4µM*,2.8%,?,20µM*,6.0%
COc1cc(OC)c(OC)cc1C=Cc1ccc2ccccc2n1,14.6µM*,nt,16.4µM*,nt,nt
Cc1ccc(NC(=S)N2CCCCC2)cc1C,?,4.47µM*,0.3%,?,nt
Cc1ccc(NC(=O)c2ccc(N3C(=O)C4CC=C(Cl)CC4C3=O)cc2)cc1 (configuration not stated),16.4µM*,?,?,-1.3%,1.0%
CC1=C(/C=C/C(C)=C/C=C/C(C)=C\C=O)C(C)(C)CCC1,nt,?,nt,?,14.4%
CCCCOc1ccc(CN=C(N)N)cc1Cl,1.46µM*,7.5%,2.31µM*,-0.2%,0.0%
CCC/C(O)=C1\C(=O)CC(C)(C)CC1=Nc1ccc(OC)cc1,14.6µM*,6.1%[1.91 µM],?,-9.4%,nt
O=C(CSc1nnnn1C1CCCC1)Nc1ccc2c(c1)OCO2,-1.0%,-9.0%,-17.7%,2.9%,2.1%
Cc1cccc2nc(CSc3nc4ccccc4o3)cn12,-20.1%,17.8µM*,-27.0%,?,10.9%
CN1CCN(C2=C(Cl)C(=O)c3ccccc3C2=O)CC1,2.59µM*,nt,2.31µM*,nt,nt
COc1ccc(NC(=O)C(Cc2ccccc2)NC(=O)c2ccco2)cc1OC (configuration not stated),-2.4%,11.3%,-4.1%,7.6%,1.0%
c1ccc(Nc2nc3ccccc3n3cnnc23)cc1,-24.6%,?,-25.8%,1.6%,0.0%
c1ccc(Nc2nc(Nc3ccccc3)nc(-n3cccn3)n2)cc1,5.01µM*,nt,7.08µM*,nt,0.9%
CCc1cccc2c(C(=O)C(NCCOC)c3ccccc3)c[nH]c12 (configuration not stated),11.6µM*,34.2%,?,-6.3%,-0.3%
CC(C)C[C@H]1CNC(=S)N1C[C@H]1CCCN1C[C@H](Cc1ccc(O)cc1)N1C[C@H](CC(C)C)N(CC2CCCCCC2)C1=S,20.6µM*,nt,16.4µM*,nt,nt
C=CCn1c(-c2c[nH]c3ccccc23)n[nH]c1=S,-3.6%,2.6%[10 µM],-1.0%,?,9.0%
Cc1ccc(S(=O)(=O)Nc2cc3c(cc2Cl)n(C)c(=O)c(=O)n3C)cc1,-24.3%,nt,-2.1%,nt,5.0%
SMILES,DT40 TDP1 no CPT,RORgamma inh,TDP1 cell CPT,Gal4-VP16 FLuc,TDP1 block
Cc1ccccc1-c1ccc2ncnc(NCCN3CCOCC3)c2c1,7.31µM*,?,5.8µM*,-23.1%,nt
Cc1ccc(Nc2nc(-c3cccs3)cs2)nc1,?,11.2µM*,?,12.6µM*,5.1%
Cc1ccc(CNc2nc3ccccc3s2)s1,-21.4%,41.2%,-8.9%,5.7%,2.3%
Cc1cc(O)ccc1Nc1nc(-c2cccs2)cs1,-5.7%,-28.7%,-4.8%,?,5.5%
CCCP(=O)(CCC)CCP(=O)(c1ccccc1)c1ccccc1,0.0%,12.6µM*,-3.8%,-1.9%,2.7%
Cc1cc(C(F)F)nn1CC(=O)NC1CCCC1,2.4%,8.7%,18.4%,-8.2%,1.2%
O=C(O)C12C[C@H]3C[C@@H](C1)CC(n1ncc(N4CCN(c5ccccc5)CC4)c(Cl)c1=O)(C3)C2,-5.9%,19.3%,-2.5%,-6.5%,2.3%
O=C(COc1cccc2c1CCN(Cc1ccccc1)C2=O)NCc1ccco1,-0.4%,?,6.8%,18.2%,-5.7%
O=S(=O)(c1ccccc1)[C@@]1(c2ccccc2)C[C@@H]2ON=C(c3cccc(-c4ccccc4)c3)[C@@H]2C1,13µM*,nt,?,nt,-0.9%
Cc1ccc(/C=N/NC(=O)c2nnn(-c3nonc3N)c2-c2ccccc2)o1,9.0%,10µM*,6.2%,?,2.5%
CC(=O)N1CCN(c2ccc(NC(=O)C(C)Oc3ccc(Cl)cc3Cl)cc2)CC1 (configuration not stated),20.6µM*,36.5%,?,-8.0%,-5.3%
COc1ccccc1COCC(O)CN1CCCCC1CO (configuration not stated),19.5%,-24.9%,-19.1%,2.3%,nt
CCOC(=O)N1CCN(C(=O)c2ccccc2NS(=O)(=O)c2ccc(C)cc2)CC1,-18.2%,-35.0%,-7.9%,-8.6%,5.5%[56.1 µM]
COc1cccc(NC(=O)Nc2ccc3snnc3c2)c1,?,nt,?,nt,2.5%
Cc1cccc(-c2ocnc2C(=O)Nc2ccccc2NC(=O)c2ccccn2)c1,0.291µM*,0.562µM*,0.92µM*,8.91µM*,9.2%
COc1ccc(OC)c(/C=C/c2cc3ccccc3cn2)c1,5.01µM*,nt,5.01µM*,nt,nt
Cc1ccc(S(=O)(=O)CCC(=O)N(CCCN2CCOCC2)c2nc3ccccc3s2)cc1,2.91µM*,nt,2.31µM*,nt,5.3%
CCCn1nc2cc(C(=O)NCCc3ccc(C)cc3)ccc2c1OCC,1.1%,-12.4%,-1.9%,-3.1%,2.1%

# Compound activity deposited in PubChem by National Center for Advancing Translational Sciences (NCATS).
